HTT cytoprotect = cytoprotection in Huntington HTT-Q103 PC12 cell model | PC12 HTT-Q103 induced, cytoprotection, ATP luminescence, 40 h | Potency, µM (titrated, usually from 56.4 µM), without a hit: cytoprotection (ATP increase), actives largely listed as activators | 0.14% of 230,000 active | AID 1471; active = well fitted curve in the direction sought with a large enough effect; inconclusive = small, poorly fitted or top-dose-only effect, or another doubt; inactive = no such curve, though single readings can be large; an effect the other way counts as inactive or inconclusive; note: % of control where 0% means no effect; nearly all actives have a fitted effect of over 45% in size
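Huntington model: PC12 line, ecdysone-inducible HTTQ103 exon1–GFP, tebufenozide 100 nM. Test articles in a dose series. Endpoint luminescence from cellular ATP.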
HTT aggregate = reduces HttQ103-GFP aggregates in PC12 cells | PC12 HttQ103-GFP aggregates, Acumen cytometry, 40 h | 1.1% of 220,000 active | AID 1688 | Potency, µM (highest dose often 46.1 µM), inactives show at the top dose activity change, negative = inhibition, most hits filed as inhibitors; active = well fitted curve in the direction sought with a large enough effect; inconclusive = small, poorly fitted or top-dose-only effect, or another doubt; inactive = no such curve, though single readings can be large; an effect the other way counts as inactive or inconclusive; note: % is set by controls: 0 for no effect and ±100 for the full control effect; nearly all actives have a fitted effect of over 60% in size
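Read-out: GFP aggregate count by laser scanning cytometer (488 nm excitation, 500-530 nm emission, 1–25 µm objects >6 SD above background). Cells: PC12, inducible HTTex1-Q103-GFP, 100 nM tebufenozide; compounds titrated.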
LMNA splice mod = LMNA splicing modulation; HeLa LMNA splicing GFP/RFP minigene ratio, 48 h; AID 1487; 0.01% of 200,000 active; Potency, µM (series often up to 46.1 µM), inactives show at the top dose ratio change, negative = inhibition, usual class: inhibitors; active = well fitted inhibition curve with a large enough effect in the signal ratio, with a control signal flat, not every such curve was filed as active; inconclusive = small, poorly fitted or top-dose-only effect, or effect the other way, or a change in a side signal; the % refers to the signal ratio; note: % is set by controls: 0 for no effect and ±100 for the full control effect
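S3 HeLa stable clones carrying a lamin A-EGFP splicing minigene plus DsRed2 were seeded at 600 cells/well in Opti-MEM with 2% FBS, pin-dosed and incubated 48 h at 37°C. Acumen cytometry (488 nm) gave the GFP/RFP total-intensity ratio.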
HPGD inh = HPGD (human) dehydrogenase inhibition; P15428; purified HPGD, NADH fluorescence kinetic, PGE2 substrate; Potency, µM, without a hit: at the top dose activity change, negative = inhibition, hits mostly inhibitors; 4.3% of 150,000 active; AID 894; note: % is set by controls: 0 for no effect and ±100 for the full control effect
Target sequence (P15428 whole entry, looked up): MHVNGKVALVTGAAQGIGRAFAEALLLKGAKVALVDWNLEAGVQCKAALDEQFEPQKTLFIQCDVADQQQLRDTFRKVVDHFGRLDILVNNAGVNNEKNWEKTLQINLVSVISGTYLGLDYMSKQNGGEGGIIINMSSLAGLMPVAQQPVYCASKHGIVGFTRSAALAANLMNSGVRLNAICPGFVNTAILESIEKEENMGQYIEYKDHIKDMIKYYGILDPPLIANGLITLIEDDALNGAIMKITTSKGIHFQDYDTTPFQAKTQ
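NADH formation kinetics: reaction with 30 uM PGE2 and 1 mM NAD+ (final), 20 nM enzyme, Tris-HCl pH 8 with Tween 20, after 15 min compound preincubation at room temperature. Fluorescence change, last versus first of five reads.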
ALDH1A1 inh = blocks purified human ALDH1A1 activity; AID 1030; Purified ALDH1A1, NADH fluorescence, propionaldehyde substrate; Potency, µM (top dose mostly 75.3 µM), for inactives: at the highest dose activity, negative = inhibition, usual class: inhibitors; 7.3% of 220,000 active; P00352;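 note: plate controls were no enzyme wells and a reference inhibitor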
JMJD2E inh = inhibitors of human JMJD2E histone demethylase; B2RXH2; JMJD2E catalytic domain, FDH-coupled NADH fluorescence (FDH is formaldehyde dehydrogenase); Potency, µM (highest dose often 57.1 µM), inactives show at the highest dose activity change, negative = inhibition, actives largely listed as inhibitors; 1.6% of 230,000 active; AID 2147;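 note: 0% = wells with enzyme and -100% = buffer wells without enzyme; nearly all actives have a fitted effect of over 50% in size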
Target sequence (B2RXH2 1-337 limits assumed): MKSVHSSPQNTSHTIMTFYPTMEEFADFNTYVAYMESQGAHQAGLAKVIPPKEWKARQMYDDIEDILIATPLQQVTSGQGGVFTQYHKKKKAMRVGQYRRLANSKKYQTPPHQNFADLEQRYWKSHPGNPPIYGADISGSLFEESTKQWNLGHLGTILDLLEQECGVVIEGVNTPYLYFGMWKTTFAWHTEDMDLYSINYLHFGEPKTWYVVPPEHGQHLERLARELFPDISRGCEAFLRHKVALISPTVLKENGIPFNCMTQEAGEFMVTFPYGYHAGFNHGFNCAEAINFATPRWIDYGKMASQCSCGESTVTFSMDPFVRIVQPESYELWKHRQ
Active calls of the source: *; ? = inconclusive; . = no result shown; [ ] = another dose, or the depositor's remark. In the library only some 9.2% were active in any assay of this set; here they are far more common. Unless noted, calls come from the whole dose curve; as a rule, active = well fitted inhibition curve with a large enough effect (not every such curve was filed as active); inconclusive = small, poorly fitted or top-dose-only effect, or another doubt; inactive = no such curve, though single readings can be large or run the other way. Potency is the fitted concentration of half-maximal effect.

SMILES | HTT cytoprotect | HTT aggregate | LMNA splice mod | HPGD inh | ALDH1A1 inh | JMJD2E inh
COc1cc(/C=C2/SC(=S)N(CC3CCCO3)C2=O)ccc1O (stereo not drawn) | -8%[10 µM] | 18% | -4% | 25µM* | 0.14µM* | -3%
COC(=O)C1C(=O)C2=C(CC1C)NC(C)=C(C(=O)OC1CCCCC1)C2c1ccc(N(C)C)cc1 (stereo not drawn) | -1%[10 µM] | -21% | -15% | -16% | 8.9µM* | 1%
COc1ccc(NC(=O)c2sc(=S)[nH]c2N)cc1 | -17% | -6% | 10% | 28µM* | 10µM* | -21%
Cc1ccc(/C=c2\sc3nc(-c4ccco4)nn3c2=O)o1 | 5%[10 µM] | 19% | -3% | 18µM* | 3.5µM* | ?
COc1ccc(NC(=O)N(Cc2cc3cc(C)ccc3[nH]c2=O)CC2CCCO2)cc1 (stereo not drawn) | 5%[10 µM] | 5%[9.22 µM] | . | . | . | 2%
COc1ccc(/C=C/C(=O)N2CCCc3ccccc32)cc1 | 7%[10 µM] | -2% | ? | 11µM* | ? | -6%
O=C(NC(=S)Nc1ccccn1)c1cc(-c2ccccc2)nc2ccccc12 | 31%[10 µM] | -12% | -9% | -24% | -11% | -1%
C=CCN1C(c2ccc(OCC)cc2)=CS/C1=C(\C#N)c1nnc2n1CCCCC2 | -7%[1.9 µM] | ? | ? | 28µM* | 14µM* | -3%
NC(=S)NS(=O)(=O)c1ccc(N)cc1 | 37% | 26% | . | . | . | .
Oc1ccc(/C=N/Nc2ccccc2)cc1 | -14% | 4% | -2%[46 µM] | . | 20µM* | 4%
CN(C)CCC1c2ccc(Cl)cc2CCc2cccnc21 (stereo not drawn) (tested in a mixture with another compound) | -2%[10 µM] | -4%[9.22 µM] | . | . | -9% | -5%
COc1ccc(C(=O)N2CCC(C(=O)Nc3ccccc3OC)CC2)cc1 | 5%[10 µM] | -16% | -3% | -4% | 0% | 1%
CCOc1ccc(NS(=O)(=O)c2ccc3[nH]cc(C(=O)N(C)C4CCCCC4)c(=O)c3c2)cc1 | . | . | 8%[46 µM] | . | . | .
O=C(NCCN1CCOCC1)C1CCC(CNS(=O)(=O)c2ccccc2)CC1 (stereo not drawn) | . | 1% | -6% | -12% | 13µM* | -8%
O=C(NCCc1cccs1)C1CC(c2cccc(F)c2)=NO1 (stereo not drawn) | -6%[10 µM] | -4%[9.22 µM] | . | . | . | 2%
O=C(NCc1ccco1)C1CCN(c2nc3ccccc3n2Cc2ccccc2F)CC1 | ? | ? | 18% | -15% | 28µM* | 1%
O=C1C(=Cc2ccc(Br)o2)C(=O)c2ccccc21 | 24%[10 µM] | -18% | -14% | 32µM* | -4% | -13%
CC(C)Oc1ccc(C(=O)CCN2CCCCC2)cc1 | 6%[1.9 µM] | ? | -19% | -11% | 0.071µM* | -6%
O=S(=O)(Nc1ccc(S(=O)(=O)N2CCCCCC2)cc1)c1cccs1 | 10% | -28% | 9% | -9% | ? | -5%
O=C(Oc1ccc(Br)cc1C(=S)N1CCCC1)c1ccccc1F | . | 2% | ? | 25µM* | 11µM* | -17%
O=c1[nH]c2ccc(Cl)cc2c(-c2ccccc2)c1SC(=S)N1CCOCC1 | -51% | ? | 12% | 20µM* | 8.9µM* | -8%
CC[C@@H]1OC(=O)[C@H](C)[C@H](O[C@@H]2C[C@](C)(OC)[C@H](O)[C@H](C)O2)[C@H](C)[C@H](O[C@@H]2O[C@@H](C)C[C@@H](N(C)C)[C@@H]2O)[C@](C)(O)C[C@H](C)C(=NOCOCCOC)[C@H](C)[C@H](O)[C@]1(C)O | -118%[17.1 µM] | 1%[20.6 µM] | ? | 1% | -7%[20.9 µM] | -1%[25.5 µM]
CC(C)N(CCC(=O)c1ccc2ccccc2c1)Cc1ccccc1 | -53% | . | ? | ? | 0.28µM* | 35µM*
CC(=O)c1cccc(NC(=S)NC(=O)c2cccc(C)c2)c1 | . | 13% | ? | 22µM* | ? | 5%
CCCN1C/C(=C/c2ccc3c(c2)OCO3)C(=O)/C(=C/c2ccc3c(c2)OCO3)C1 | -13%[10 µM] | 9% | ? | -10% | ? | 10µM*
SMILES | HTT cytoprotect | HTT aggregate | LMNA splice mod | HPGD inh | ALDH1A1 inh | JMJD2E inh
CCOc1ccc2c(ccc(/C=C\c3cc(C)c4cccnc4c3O)[n+]2C)c1 | -27%[10 µM] | . | . | -15% | 2%[13.5 µM] | .
Cc1nc(Nc2ccc(C(=O)O)cc2)sc1-c1ccccc1 | -23% | 15% | . | . | 12% | 2%
CN(c1ccccc1)S(=O)(=O)c1ccc(C(=O)NCC2CCCO2)cc1 (stereo not drawn) | -11% | 8% | -14% | -26% | 2% | 4%
CN(C)S(=O)(=O)c1ccc(NC(=O)c2cccnc2)cc1 | 16% | 7%[9.22 µM] | 7% | -4% | -2% | -8%
CN(C)S(=O)(=O)c1cccc(-c2nn(-c3ccccc3)cc2/C=C(\C#N)c2nc3ccccc3[nH]2)c1 | 17%[1.9 µM] | 4% | -14% | -19% | 7% | 2%
COc1cc(NS(=O)(=O)c2ccc3c(c2)CCN3S(C)(=O)=O)cc(OC)c1 | . | . | 0%[46 µM] | . | . | .
COc1cc(OC)cc(C(=O)NCC2CCCO2)c1 (stereo not drawn) | 25% | 8% | -2% | 25µM* | -2% | 2%
Cc1cc(S(=O)(=O)Nc2ccccc2C(=O)O)ccc1F | . | . | . | -21% | ? | .
CCOc1nc(OCC)nc(N2CCC(C)CC2)n1 | -2%[10 µM] | 12% | 18% | -3% | 10µM* | -1%
COc1ccc(Cl)cc1NC(=O)c1nn(C)c2c1CS(=O)(=O)c1ccccc1-2 | . | . | 0%[46 µM] | . | . | .
Cc1ccccc1C(=O)NC(=S)Nc1ccc(S(=O)(=O)N2CCN(C)CC2)cc1 | -17% | -13% | -5% | ? | 10µM* | 2%
Cc1cc(C)c2ccc(=S)[nH]c2n1 | -14% | 12% | -6%[9.22 µM] | . | 3.5µM* | ?
O=c1cnc2cc([N+](=O)[O-])ccc2[nH]1 | -2%[10 µM] | 3%[9.22 µM] | 24%[46 µM] | . | ? | -27%
CCC(Sc1nc2ncccc2o1)C(=O)Nc1cccc(C)c1 (stereo not drawn) | . | . | 1%[46 µM] | . | . | .
COC(=O)N1C(c2ccccc2)=Cc2ccccc2C1CC(C)=O (stereo not drawn) | ? | . | -6%[9.22 µM] | -30% | -5%[13.5 µM] | -26%[11.4 µM]
COc1ccc2c(c1)Cc1sc(NC(C)=O)nc1-2 | -22% | 3% | 7% | -1% | ? | -2%
N#Cc1cccc(NC(=O)N2CC[C@@]3(CCCN(C(=O)c4cccc(F)c4)C3)C2)c1 | -30% | . | . | -8% | -4% | .
Cc1ccc(NCCC(=O)c2cccc([N+](=O)[O-])c2)cc1 | 13%[10 µM] | ? | -16% | -10% | 0.32µM* | -7%
COc1cc2ncnc(Nc3cccc(Br)c3)c2cc1OC | -21%[1.9 µM] | . | . | -21% | -11% | ?
C=CCNC(=O)c1ccc(OC)cc1 | -3%[10 µM] | -10%[9.22 µM] | 4%[46 µM] | . | 6% | -15%
Cn1c(=O)n(C)c2cc(CNCc3ccc(F)cc3)ccc21 | . | . | 13%[46 µM] | . | . | .
COc1cccc(CNC(=O)CCC2CCCN(C(=O)c3ccc(OC)o3)C2)c1 (stereo not drawn) | 10%[10 µM] | 7%[9.22 µM] | . | . | 7.9µM* | 1%
Cc1ccc(S(=O)(=O)N(CC(=O)Nc2ccccc2C(=O)O)c2ccc(Cl)cc2)cc1 | 8%[10 µM] | -22% | . | . | 0% | ?

Bioassay records from PubChem.
